The source of these data is PubChem BioAssay (NCI).

About 83,000 compounds went through this panel and 20% of them were active in at least one assay; those are over-represented in the sample as a whole.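 A percent growth of 40 corresponds to 60% growth inhibition; 0 means no net growth; -100 means all cells died. Active threshold: below 10.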 The source made the active and inactive calls.

This assay deals with SR leukemia. The assay is described as follows: NCI-60 one-dose screen, 48 h (100 = growth as untreated, 0 = no growth, -100 = all killed). The note with it: 10 µM unless noted. The method, then:
Growth inhibition of the SR human tumor cell line is measured as a screen for anti-cancer activity. Cells are grown in 96 well plates and exposed to the test compound for 48 hours. Compounds are tested at a single concentration, which is 10^-5 M for most compounds. The reported endpoint is percent growth (GI% or GIPRCNT), where numbers from 0 - 100% represent growth inhibition, and numbers from -100% - 0 represent cell death. For example, a value of 40 represents 60% growth inhibition. A value of 0 means no net growth occurred over the course of the experiment. A value of -40 indicates 40% of cells at the beginning of the experiment died by the end of the experiment. A value of -100 means all cells are dead at the end of the experiment.
NCI-60 Human Tumor Cell Lines Screen was performed using the standard one-dose NCI protocol, which is described in more detail at https://dtp.cancer.gov/discovery_development/nci-60/default.htm.
Compounds with GIPRCNT values below 10 were considered active. Activity score was based on GIPRCNT using the following formula: […]
Score is 0 for GIPRCNT values of 100 or above, 50 for GIPRCNT values of 0, and 100 for GIPRCNT values of -100.
In the case of `Clc1cc(Cl)cc(N2N=C(c3cccc(Nc4ccncc4)c3)CC2c2ccc(Br)cc2)c1` (stereo not given), the growth is 3.33% (active).

As to `CN(Cc1ccccc1)c1nc(Cl)c(C2CC(c3ccc(Cl)cc3)=Cc3[nH][nH]c(=O)c32)s1` (stereo not given), the growth is 94.2% (inactive). As to `Cc1cccc(C)c1-c1cc(Cc2ccc(Cl)cc2)c(=O)[nH]n1`, the growth was 4.66% (active). To `O=C(O)c1cn(C2CC2)c2cc(N3CCN(C(=O)C[n+]4cccc5ccccc54)CC3)c(F)cc2c1=O` belongs 15.6% (inactive). With `NC(=O)CN1CCN(c2ccccc2Cl)CC1`, the growth is 99.5% (inactive).

Take `Clc1nc(Cl)c2ncn(CC3(Cn4cnc5c(Cl)nc(Cl)nc54)COC3)c2n1`: the growth is -76.1% (active).

In the case of `COc1ccc(C(=O)/C=C/c2c(OC)cc(OC)cc2OC)c(OC)c1`, the growth is 23.1% (inactive). The value for `COc1ccc(C(=O)c2cc3c(N)c(C(=O)Nc4cccc(Br)c4C)sc3nc2C)cc1` was -21.4% (active); that for `C=C1C(=O)O[C@H]2[C@H]1CC/C(CNC(=O)/C=C/c1ccc(Br)cc1)=C\CC[C@@]1(C)O[C@@H]21` was 0.986% (active); that for `COc1cnccc1-c1nc2ccc3[nH]ncc3c2c2c1CCCC2` was 8.78% (active). The value for `Cc1ccc2[nH]c(=S)n(-c3ccc(S(=O)(=O)Nc4ccc(Cl)nn4)cc3)c(=O)c2c1` was 94.2% (inactive). Take `O=C(Nc1cccc(Cl)c1)c1cc(Cl)ccc1O`: the growth is 12.3% (inactive). To `CC(C)C1C2=C(NCCN1C(=O)Cc1ccccc1)C(C)(C)N(Cc1ccccc1)C2=O` (stereo not given) belongs 106% (inactive); to `C[C@@H]1CN(Cc2ccc(/C=C/c3n[nH]c4ccc5nc(-c6cn[nH]c6C(F)(F)F)c6c(c5c34)CCCC6)cc2)C[C@H](C)O1`, 7.98% (active). To `CC(=O)O[C@]1(C(C)=O)CC[C@H]2[C@@H]3C=C(Cl)C4=CC(=O)CC[C@]4(C)[C@H]3CC[C@@]21C` belongs 92.1% (inactive). To `COc1ccc(-c2nc(N/N=C/c3cccc(Br)c3)nc(N3CCOCC3)c2C#N)cc1` belongs -21.3% (active); to `C#CCn1cc(C=C2C(=O)NC(=S)NC2=O)c2cc(Cl)ccc21`, 4.92% (active); to `O=C(Nc1ccc2cc3ccc(NC(=O)N4CCCCCC4)cc3nc2c1)N1CCCCCC1`, 8.09% (active). Regarding `C=C(C)[C@@H]1CC[C@]2(CO)CC[C@]3(C)[C@H](CC[C@@H]4[C@@]5(C)CCCNC(C)(C)[C@@H]5CC[C@]43C)[C@@H]12`, the growth is -40.4% (active). To `CC(=O)CCSc1ccc(OC(C)=O)cc1` belongs 90.1% (inactive). To `c1ccc(-c2nn(-c3ccccc3)[n+](-c3cccc4ccccc34)n2)cc1` belongs 4.45% (active); to `CC(C)CN(C(=O)c1ccc(Cl)cc1)c1c(N)n(CC(C)C)c(=O)[nH]c1=O`, 64.1% (inactive).

For the molecule `CN1CCN(c2cc(F)c(NC3=C(Cl)C(=O)c4ncccc4C3=O)c(F)c2)CC1`, the growth was -0.813% (active). To `COc1cc(C(=O)/C=C/c2c(C)n([O-])c3ccc(Cl)cc3[n+]2=O)cc(OC)c1OC` belongs -5.8% (active); to `O=c1[nH]nc(-c2ccc(Br)cc2)cc1Cc1ccc(O)cc1`, -29.1% (active); to `Fc1ccc(-n2cc(COc3ncnc4sc5c(c34)CCCC5)nn2)cc1Cl`, 93.5% (inactive). The value for `COc1ccc(C(=O)c2cc3c(N)c(C(=O)Nc4ccc(Cl)cc4)sc3nc2C)cc1` was 36.4% (inactive). The value for `NC(=O)c1ncn(C2OC(CO)C(O)C2O)n1` (stereo not given) was 73.2% (inactive). For `COc1ccc(-c2nc(N/N=C/c3cccc(O)c3)nc(N3CCOCC3)c2C#N)cc1`, the growth was -20.3% (active). To `Cc1cc(C(=O)Nc2ncnc3nc[nH]c23)no1` belongs 89.6% (inactive); to `CCOC(=O)c1c(C)nc2c(c1N)C(=O)C(=O)N2Cc1ccc(C(F)(F)F)cc1`, 23.3% (inactive); to `CNC(=O)NCC1OC(n2cnc3c(NC(=O)Nc4ccccc4)ncnc32)C(O[Si](C)(C)C(C)(C)C)C1O[Si](C)(C)C(C)(C)C` (stereo not given), -22.1% (active). To `COc1cc(NCCN(CC(C)C)C2CCCC2)c2ncccc2c1` belongs 82.6% (inactive).

As to `N#C/C(=C\c1ccc(Br)cc1)n1nnc2cccc(F)c21`, the growth is 10.1% (inactive).

For `NC(=O)c1cccc(-c2cc(C(N)=O)ccc2Cl)c1`, the growth is 2.33% (active). The value for `Clc1cc(Cl)cc(N2N=C(c3cccc(Nc4ccncc4)c3)CC2c2ccccc2)c1` (stereo not given) was 5.16% (active); that for `COc1ccc(Cl)cc1NC(=O)c1c(NC(=O)C(F)(F)C(F)(F)F)sc2c1CCCCC2` was 4.32% (active); that for `Nc1c(Cl)cc([N+](=O)[O-])cc1Br` was 99.5% (inactive). Regarding `Cc1cc2nc(-c3ccccc3)c(-c3ccccc3)nc2cc1C`, the growth is 76.9% (inactive). In the case of `COc1cc(NCC(O)CN(CC(C)C)C2CCCC2)c2ncccc2c1` (stereo not given), the growth is 80.1% (inactive).
